Data reported in PubChem BioAssay (NCI).
This is part of a sample that, as a whole, favours compounds with a hit. Of some 83,000 tested, about 20% had one in any assay.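 Testing used 96-well plates and a 48-hour single-concentration exposure. Example: -40 means 40% of the starting cells died.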 Active and inactive are the calls of the source. The calls were made as follows: active = growth percent below 10; inactive = the rest.

Each compound was assayed on MCF7 breast (assay: NCI-60 one-dose screen, 48 h (100 = growth as untreated, 0 = no growth, -100 = all killed)). Details: 10 µM unless noted.
In the case of `O=C(NCCCNc1cc(-c2cn(-c3ccccc3)nc2-c2cccc(O)c2)ccn1)c1cccc(O)c1`, the growth is reported as 47.3% (inactive).
`Cc1c(C(=O)OC(=NC2CCCCC2)NC2CCCCC2)sc2c1c(=O)nc1c(C#N)n[nH]n12` was tested, and the growth was 103% (inactive).
`COc1cc(N=Nc2ccc(N)cc2)c(OC)cc1N=Nc1ccccc1.[Cl][Zn][Cl]` was tested, and the growth was 85.6% (inactive).
`COc1cc(C2CC(c3cc(OC)c(OCCCOc4ccc(-n5c(/C=C/c6ccccc6)nc6ccccc6c5=O)cc4)c(OC)c3)=NO2)cc(OC)c1OC` (stereo not drawn) was tested, and the growth was 97.4% (inactive).
With `COc1cc(/C=N/NC(=O)Cn2c(C(C)C)nc3ccccc32)ccc1O` the growth was 95.1% (inactive).
In the case of `CC(C)(C)n1cc(-c2ccnc(NCCCNS(=O)(=O)c3ccccc3)c2)c(-c2ccccc2)n1`, the growth is reported as 62% (inactive).
For `COc1ccc(S(=O)(=O)NCCNc2nccc(-c3c(-c4cccc(F)c4)nc4sccn34)n2)cc1`, the growth was 17.1% (inactive).
In the case of `CCOC(=O)c1c(-c2ccc(Cl)cc2)c(C#N)c(=O)n(-c2ccccc2CC)c1N`, the growth is reported as 90.7% (inactive).
For `O=C(COc1ccc(/C=C2\Oc3ccccc3C2=O)cc1)c1ccc(Cl)cc1`, the growth was 95.3% (inactive).
`Cc1ccc2nc3ccccc3c(NCc3ccccc3)c2c1` was tested, and the growth was 11.2% (inactive).
For `O=c1[nH]nc(-c2ccccc2)c2c(-c3ccccc3)onc12`, the growth was 25.6% (inactive).
With `O=C1C=C[C@]2(C[C@@H](c3cccc(C(F)(F)F)c3)O[C@@H](c3cccc(C(F)(F)F)c3)O2)O1` the growth was -7.92% (active).
With `Cc1ccc(-c2cc3c(cc2O)C2CCCCC2(N2CCOCC2)O3)cc1` (stereo not drawn) the growth was 88.5% (inactive).
